Source: PubChem
The list is not random: actives were taken first. Their share in the collection is about 3.9%.
CDK5 p35 inh: CDK5/p35 (human) kinase inhibition; Q00535+Q15078; Recombinant CDK5/p35, ADP-Glo luminescence, 60 min; inhibition, % at 10 µM; 330,000 compounds, 0.01% hits;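 active means highest replicate inhibition of at least 50% and at least 75% of replicates reaching 50%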;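 further: plate controls were DMSO neutral control for no effect and GW8510 at 10 µM for full effect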
ALR H2O2 inh: blocks human ALR sulfhydryl oxidase activity; inhibition, % (test concentration not listed); 290,000 compounds, 3.8% hits; P55789; AID 485317; purified ALR, DTT oxidation, H2O2 HRP-luminol luminescence;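 active means mean replicate inhibition above about 79%, with every replicate also reaching it, limit read from the data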
Target sequence (P55789 whole entry, looked up): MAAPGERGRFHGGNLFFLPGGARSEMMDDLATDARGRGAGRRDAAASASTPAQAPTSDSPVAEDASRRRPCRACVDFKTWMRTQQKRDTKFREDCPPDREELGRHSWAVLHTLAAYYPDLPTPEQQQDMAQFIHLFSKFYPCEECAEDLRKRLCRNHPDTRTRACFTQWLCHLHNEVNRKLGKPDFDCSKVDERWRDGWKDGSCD
N-glyco inh: N-linked glycosylation inhibition | AID 588692 | reporter increase, % at 12.5 µM | D54 ERlucT glycosylation luciferase reporter, 24 h; percent of 100 nM tunicamycin response | 360,000 compounds, 0.23% hits;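 active means mean luciferase reporter signal, scaled so untreated is 0 and the glycosylation-blocking control 100, at or above a set limit in every replicate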;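 further: luciferase carries N-glycosylation sites so blocking glycosylation raises the light; 0% = median of neutral control wells and 100% = median of 100 nM tunicamycin wells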
NSD2 HMT inh: blocks human histone methyltransferase NSD2. 310,000 compounds, 0.54% hits. AID 743445. inhibition, % at 12.5 µM. NSD2 peptide methylation, AlphaScreen, 120 min; in the data active means inhibition above about 50%
SUMO Mot1 rescue: SUMOylation pathway inhibition by Mot1-301 growth rescue | S. cerevisiae Mot1-301 growth rescue, ATP luminescence, 38.5C; percent above DMSO median, 100 means doubled | 320,000 compounds, 1% hits | growth rescue, % at 18.8 µM;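 active means every valid replicate shows activation above 250% relative to neutral control wells; inactive means the rest, any valid replicate at or below 250%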;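 further: OY570 slx delta 5 strain wells were the positive control but not used for scaling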
Casp6 inh: blocks human caspase-6 cleavage activity | purified caspase-6, Z-VEID-R110 cleavage fluorescence | inhibition, % at 12.5 µM | AID 686996 | P55212 | 350,000 compounds, 0.53% hits;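 active means mean inhibition across replicates at least about 35%, with every replicate also reaching that limit, limit read from the data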;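 further: 0% = median of neutral control wells and 100% = no fluorescence left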
Target sequence (P55212 24-179 limits assumed): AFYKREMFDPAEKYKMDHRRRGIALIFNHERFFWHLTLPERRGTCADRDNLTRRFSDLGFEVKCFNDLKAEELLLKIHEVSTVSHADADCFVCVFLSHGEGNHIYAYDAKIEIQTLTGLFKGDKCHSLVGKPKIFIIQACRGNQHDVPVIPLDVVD
Target sequence (P55212 194-293 limits assumed): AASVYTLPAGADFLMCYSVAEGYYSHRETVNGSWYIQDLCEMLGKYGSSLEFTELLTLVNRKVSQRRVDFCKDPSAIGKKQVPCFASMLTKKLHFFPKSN
An asterisk follows results filed as active; . = no result shown.

SMILES	CDK5 p35 inh	ALR H2O2 inh	N-glyco inh	NSD2 HMT inh	SUMO Mot1 rescue	Casp6 inh
Cc1ccc(Nc2c(-c3ccc(N4CCOCC4)cc3)nc3cnccn23)cc1	1.5	98.9*	0.1	27.4	2.0	.
Cc1cc(C)nc(SCC(=O)c2ccc(F)cc2)n1	0.6	19.7	0.9	-4.7	-11.5	-0.3
C[C@@H]1CN([C@@H](C)CO)C(=O)c2cc(NS(=O)(=O)c3cn(C)cn3)ccc2O[C@@H](C)CCCCO[C@H]1CN(C)C(=O)c1ccncc1	.	.	.	.	.	-0.7
CCOc1cccc2cc(-c3csc(NC(=O)CCC(=O)NCCCN4CCC(C)CC4)n3)c(=O)oc12	.	99.3*	.	.	-0.4	.
COc1ccccc1NCCC(=O)OCC(=O)NCc1ccco1	-0.8	98.7*	-0.9	1.8	63.9	.
CN(C)c1ccc(NC(=O)CN2CCC(NC(=O)C3CCCCC3)CC2)cc1	1.2	58.5	-1.3	41.0	32.3	-181.5
COc1cc(/C=N/NC(=O)CNC(=O)c2ccncc2)ccc1O	3.6	98.5*	-0.4	1.3	-5.7	-1.5
C[C@@H]1CN([C@@H](C)CO)S(=O)(=O)c2ccc(C3=CCCC3)cc2O[C@@H]1CN(C)C(=O)c1cccnc1	.	.	.	.	.	0.1
COCCNC(=O)COc1ccc(Oc2ccccc2)cc1	-0.9	15.3	1.1	-3.6	55.2	.
C[C@@H]1CN([C@@H](C)CO)S(=O)(=O)c2ccc(-c3ccc(C#N)cc3)cc2O[C@@H]1CN(C)C(=O)CN(C)C	.	.	.	.	.	2.5
O=C(C1CCOCC1)N1CC2(C1)[C@@H](c1ccccc1)[C@@H](CO)N2Cc1ccc(Cl)cc1	.	.	.	.	.	2.5
Nc1ccc(-c2nc3c(Cl)cc(N)cc3[nH]2)cc1	1.3	98.8*	-12.0	5.9	26.8	.
O=C(NCCCO)c1cc([N+](=O)[O-])cc2c1C=Cc1ccccc1O2	0.8	-43.7	3.8	4.9	9.1	89.3*
Cc1cc(C)c2nc(N3C(=O)C(O)=C(C(=O)c4ccco4)C3c3ccc(O)cc3)sc2c1 (configuration not stated)	0.8	99.2*	-1.1	30.2	1.5	33.9
CCN(CC)c1ccc(NC(=S)NCC2CCCO2)cc1 (configuration not stated)	-1.8	99.6*	-1.6	3.3	-1.0	1.6
O=C(N[C@H]1CC[C@H](CCn2cc(C3(O)CCCC3)nn2)O[C@H]1CO)c1ccccc1F	.	.	.	.	.	-0.6
Cc1cc2c(cc1C)NC(c1cccnc1)C1=C(CC(C)(C)CC1=O)N2 (configuration not stated)	1.6	93.9*	2.9	0.1	-6.5	.
O=C(C[C@@H]1C[C@@H]2c3cc(NC(=O)NC4CCCC4)ccc3O[C@@H]2[C@@H](CO)O1)NCc1ccc(-c2ccccc2)cc1	.	.	.	.	.	-1.0
O=C(CSCc1cccc(F)c1)N1CCN(c2ccccc2)CC1	1.4	98.4*	-2.6	-0.9	83.2	2.1
C=CCC(Nc1ccccc1)c1ccc(OC)c(OC)c1 (configuration not stated)	.	96.4*	.	.	-27.2	.
COc1cccc(-n2nnc3c(=O)n(CC(=O)N4CCC(C)CC4)cnc32)c1	-1.2	-4.7	-2.5	.	-2.9	6.0
Cc1ccc(S(=O)(=O)NNC(=O)NC23CC4CC(CC(C4)C2)C3)cc1	-2.1	93.7*	-0.2	0.7	5.8	-0.6
O=C1CC(/C=C/c2ccccc2)=Nc2ccccc2N1	0.1	-1.5	1.7	-1.1	12.2	2.5
O=C(C1CCC1)N1CC2(C1)[C@@H](c1ccccc1)[C@@H](CO)N2CCC(F)(F)F	.	.	.	.	.	-4.3
CSc1cccc(NC(=O)CCC(=O)O)c1	-0.8	-6.5	2.5	-2.2	-1.4	-0.5
SMILES	CDK5 p35 inh	ALR H2O2 inh	N-glyco inh	NSD2 HMT inh	SUMO Mot1 rescue	Casp6 inh
COc1ccc2c3c([nH]c2c1)[C@@H](CO)N(C(=O)c1cccc(F)c1)CC31CCN(C(=O)CC2CC2)CC1	.	.	.	.	.	1.4
Cn1c(=O)[nH]c(=O)c2c1nc(N1CCOCC1)n2CC(O)COc1ccccc1 (configuration not stated)	-0.7	-2.4	6.2	-1.1	7.1	.
COc1ccc(C(=O)O)cc1NC(=S)NC(=O)/C=C/c1ccc(C(C)C)cc1	1.3	97.4*	1.0	7.9	-4.3	10.2
Cc1ccc(/C=C2\SC(=S)N(NS(=O)(=O)c3ccc(C)cc3)C2=O)cc1	-2.5	-0.7	2.5	49.5	-22.9	9.6
CCOC(=O)c1sc(C)c2c(=O)n(Cc3ccc(Cl)cc3)cnc12	0.5	-7.9	1.2	-2.9	5.2	49.9*
Cc1ccc2nc(SCC(=O)Nc3cccc(F)c3)nc(=O)n2c1	-0.9	.	0.5	-1.5	-8.5	8.8
CC1(C)OC(c2ccccc2)=C/C(=C/C=N/NC(=O)c2ccncc2)O1	1.7	98.1*	-1.2	2.6	6.3	-0.7
COc1ccc(CN(C)C[C@@H]2Oc3c(NC(=O)c4ccncc4)cccc3C(=O)N([C@@H](C)CO)C[C@H]2C)cc1	.	.	.	.	.	3.7
COc1cc(/C=C2\C(=O)N(c3ccc(NC(C)=O)cc3)N=C2c2ccccc2)ccc1O	2.3	94.7*	-1.6	37.9	-3.6	7.9
O=C(OCC(=O)N1N=C(c2ccc(Cl)cc2)CC1c1ccco1)c1cncc(Br)c1 (configuration not stated)	-0.3	-2.0	0.0	0.5	53.9	41.3*
C[C@@H]1CN([C@H](C)CO)C(=O)c2cc(NC(=O)CCC(F)(F)F)ccc2O[C@@H](C)CCCCO[C@@H]1CN(C)Cc1ccc(C(=O)O)cc1	.	.	.	.	.	0.8
COCCNC(=O)C[C@@H]1CC[C@H]2[C@@H](COC[C@H](O)CN2C(=O)Nc2ccc3c(c2)OCO3)O1	.	.	.	.	.	-1.5
Cn1c(N2CCOCC2)nc(-c2ccccc2)c1-c1ccccc1	-1.7	98.8*	-0.7	7.2	93.0	.
C/C=C/c1cnc2c(c1)C(=O)N([C@H](C)CO)C[C@H](C)[C@@H](CN(C)S(=O)(=O)c1ccccc1)O2	.	.	.	.	.	2.7
COc1cccc(C2c3[nH]c4ccccc4c3C[C@H]3C(=O)N(c4ccccc4C(=O)N4CCC(C(=O)O)CC4)C(=O)N23)c1 (some centres not stated)	-1.3	98.3*	-0.2	.	-24.3	4.9
CNC(=O)N(O)C1N(/N=C/c2ccc(N(C)C)cc2)C(=S)SC1(C)C (configuration not stated)	-0.6	98.5*	3.2	0.3	32.5	-2.3
C[C@@H]1CN([C@@H](C)CO)C(=O)Cc2cc(NC(=O)Nc3ccc(F)cc3)ccc2O[C@@H]1CN(C)S(=O)(=O)c1ccc(Cl)cc1	.	.	.	.	.	-2.8
CC(=O)N1[C@@H]2c3ccc(C4=CCCC4)c(=O)n3C[C@H]1[C@H](CO)[C@H]2C(=O)N[C@@H](C)c1ccccc1	.	.	.	.	.	1.7
O=C(/C=C/c1ccc2c(c1)OCO2)Nc1c(C(=O)O)[nH]c2ccccc12	0.2	98.5*	-1.5	7.4	1.2	3.3
C[C@H](CO)N1C[C@H](C)[C@@H](CN(C)Cc2ccncc2)OCc2ccccc2-c2ccccc2C1=O	.	.	.	.	.	-2.0
Cc1ccc(Nc2c(-c3ccc(N4CCOCC4)cc3)nc3ncccn23)cc1	0.4	21.5	1.1	.	-27.5	-1.8
COC(=O)c1c(SCc2cccc3ccccc23)nc(=O)[nH]c1C	0.0	99.0*	-1.4	3.6	-4.8	-1.6
